RECQ1 inh-1: RECQ1 (human) helicase inhibition | P46063 | RECQ1 DNA unwinding, red fluorescence kinetic read | Potency, µM (series often up to 57.3 µM), for inactives: at the top dose activity, negative = inhibition, usual class: inhibitors | 240,000 compounds, 0.54% hits | AID 2549;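 also: plate controls were vehicle for no effect and no enzyme for full effect; nearly all actives have a fitted effect of over 30% in size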
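RECQ1T1 50 nM; forked duplex (20 bp + 30-nt ss tails) 200 nM, ATP 2 mM final; pH 8.0, 2 mM MgCl2, 2.5 ug/ml poly(dI-dC); 15 min compound preincubation; discontinuous kinetic read over 2 h at RT.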
APE1 inh-1: APE1 (human) endonuclease inhibition | AID 2517 | 350,000 compounds, 0.35% hits | Potency, µM (top dose mostly 65.8 µM), inactives show top-dose activity change, negative = inhibition, usual class: inhibitors | recombinant APE1, TAMRA/BHQ-2 abasic DNA cleavage fluorescence;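 also: plate controls were vehicle for no effect and reference inhibitor for full effect; nearly all actives have a fitted effect of over 55% in size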
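Incision of a quenched TAMRA/BHQ-2 THF abasic-site duplex (50 nM) by 0.75 nM APE1, after 15 min compound preincubation, measured as fluorescence increase over three 60 s reads. Values normalized to buffer, DMSO and NSC13755 control wells.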
JMJD2E inh: inhibitors of human JMJD2E histone demethylase; B2RXH2; Potency, µM (highest dose often 57.1 µM), without a hit: at the highest dose activity change, negative = inhibition, most hits filed as inhibitors; JMJD2E catalytic domain, FDH-coupled NADH fluorescence (FDH is formaldehyde dehydrogenase); AID 2147; 230,000 compounds, 1.6% hits; active = well fitted inhibition curve with a large enough effect, not every such curve was filed as active; inconclusive = small, poorly fitted or top-dose-only effect, or another doubt; inactive = no such curve, though single readings can be large or run the other way;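 also: 0% = wells with enzyme and -100% = buffer wells without enzyme; nearly all actives have a fitted effect of over 50% in size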
L3MBTL1 inh-1: L3MBTL1 (human) inhibition | Potency, µM (titrated, usually from 57.1 µM), for the others: at the top dose activity, negative = inhibition, hits mostly inhibitors | 230,000 compounds, 0.66% hits | AlphaScreen L3MBTL1–H3K9me1 peptide binding | Q9Y468; also: % is scaled to controls: 0 for no effect and ±100 for the full control effect; nearly all actives have a fitted effect of over 60% in size
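Displacement of a biotinylated histone H3(1-15) peptide monomethylated at Lys9 (75 nM) from L3MBTL1 (50 nM) was measured by AlphaScreen after a 30 min room-temperature compound incubation; cefsulodin titration served as intraplate control.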
BLM inh: blocks DNA unwinding by human BLM helicase; P54132; recombinant BLM DNA unwinding, fluorescence dequenching; Potency, µM (doses to about 56.1 µM), for the others: top-dose activity change, negative = inhibition, hits mostly inhibitors; 350,000 compounds, 0.2% hits;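 also: plate controls were vehicle for no effect and no enzyme for full effect; nearly all actives have a fitted effect of over 35% in size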
Target sequence (P54132 whole entry, looked up): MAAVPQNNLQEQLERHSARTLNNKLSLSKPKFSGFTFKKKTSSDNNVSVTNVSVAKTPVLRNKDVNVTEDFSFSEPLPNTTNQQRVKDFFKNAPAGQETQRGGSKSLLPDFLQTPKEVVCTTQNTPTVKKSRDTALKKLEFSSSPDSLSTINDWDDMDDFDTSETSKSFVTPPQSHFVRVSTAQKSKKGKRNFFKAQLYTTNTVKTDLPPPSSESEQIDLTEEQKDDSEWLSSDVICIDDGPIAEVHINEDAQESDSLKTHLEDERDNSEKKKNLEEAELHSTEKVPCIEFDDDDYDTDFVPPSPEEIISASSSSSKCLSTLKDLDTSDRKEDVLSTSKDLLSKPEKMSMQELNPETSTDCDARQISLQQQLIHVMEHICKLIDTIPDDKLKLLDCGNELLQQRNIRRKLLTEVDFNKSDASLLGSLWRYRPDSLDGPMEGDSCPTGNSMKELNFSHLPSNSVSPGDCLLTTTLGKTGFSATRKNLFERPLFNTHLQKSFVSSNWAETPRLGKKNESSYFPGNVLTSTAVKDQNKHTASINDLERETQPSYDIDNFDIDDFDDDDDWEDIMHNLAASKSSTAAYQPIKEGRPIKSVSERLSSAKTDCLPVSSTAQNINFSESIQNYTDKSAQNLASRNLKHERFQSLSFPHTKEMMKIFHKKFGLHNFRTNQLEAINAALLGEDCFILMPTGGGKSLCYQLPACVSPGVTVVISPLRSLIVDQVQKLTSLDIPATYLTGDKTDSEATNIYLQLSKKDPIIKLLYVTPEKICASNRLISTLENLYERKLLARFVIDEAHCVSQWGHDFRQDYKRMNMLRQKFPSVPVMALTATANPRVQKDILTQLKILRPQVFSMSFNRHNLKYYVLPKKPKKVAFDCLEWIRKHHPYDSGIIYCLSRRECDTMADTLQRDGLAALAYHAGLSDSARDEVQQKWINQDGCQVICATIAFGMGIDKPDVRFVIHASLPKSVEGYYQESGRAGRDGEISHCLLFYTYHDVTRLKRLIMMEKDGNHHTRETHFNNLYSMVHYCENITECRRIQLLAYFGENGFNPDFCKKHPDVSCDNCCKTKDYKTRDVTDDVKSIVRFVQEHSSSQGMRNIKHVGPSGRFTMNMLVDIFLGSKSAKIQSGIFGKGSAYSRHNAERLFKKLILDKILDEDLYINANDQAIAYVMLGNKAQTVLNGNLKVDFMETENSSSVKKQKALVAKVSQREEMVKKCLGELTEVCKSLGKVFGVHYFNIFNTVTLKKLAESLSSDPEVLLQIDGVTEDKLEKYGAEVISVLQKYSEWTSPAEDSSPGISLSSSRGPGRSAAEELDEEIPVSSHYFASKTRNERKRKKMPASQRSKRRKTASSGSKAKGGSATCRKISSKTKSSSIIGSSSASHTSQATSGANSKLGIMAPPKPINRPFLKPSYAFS
TDP1 block: inhibitors of human tyrosyl-DNA phosphodiesterase TDP1. Q9NUW8. recombinant TDP1, AlphaScreen DNA substrate cleavage. Potency, µM (doses to about 130 µM), inactives show at the top dose activity change, negative = inhibition, most hits filed as inhibitors. 350,000 compounds, 0.28% hits. AID 485290; also: % is scaled to controls: 0 for no effect and ±100 for the full control effect; nearly all actives have a fitted effect of over 40% in size
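Recombinant E. coli-expressed Tdp1 (1 nM) preincubated with compound 15 min at RT, then 5'-biotin/3'-phosphotyrosine-FITC DNA substrate (15 nM) added for 5 min. AlphaScreen beads (10 ug/ml) added, 10 min RT; tyrosine-FITC cleavage read as signal loss.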
APE1 dye cs: displaces fluorescent dye from DNA, flagging APE1 artifacts. shares compounds with APE1 inh-1. DNA fluorescent dye displacement counterscreen, fluorescence. Potency, µM (top dose mostly 28.5 µM), for the others: at the top dose activity change, negative = inhibition, hits mostly inhibitors. 480 compounds, 7% hits;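 also: loss of thiazole orange fluorescence as the dye is displaced from duplex DNA; 0% = ThO with dsDNA and no compound and -100% = ThO without dsDNA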
Endo IV inh: counter-screen for APE1 inhibitors: inhibitors of E. coli endonuclease IV. shares compounds with APE1 inh-1. E. coli Endo IV, fluorogenic AP-site DNA cleavage. Potency, µM (highest dose often 27.1 µM), for inactives: at the highest dose activity change, negative = inhibition, hits mostly inhibitors. 560 compounds, 4% hits;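 also: plate controls were uninhibited enzyme wells for no effect and no enzyme buffer wells for full effect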
APE1 inh-2: confirmation of inhibitors of human APE1 endonuclease | shares compounds with APE1 inh-1 | purified APE1, fluorogenic abasic-site DNA cleavage | Potency, µM (highest dose often 57.1 µM), for inactives: at the top dose activity change, negative = inhibition, hits mostly inhibitors | 750 compounds, 44% hits | AID 2572; also: % is scaled to controls: 0 for no effect and ±100 for the full control effect; nearly all actives have a fitted effect of over 30% in size
APE1 FP inh: APE1 (human) DNA binding inhibition, fluorescence polarization; Potency, µM (highest dose often 28.5 µM), inactives show top-dose activity, negative = inhibition, hits mostly inhibitors; 480 compounds, 7% hits; shares compounds with APE1 inh-1; APE1 binding to TAMRA-labelled double-stranded DNA, fluorescence polarization displacement; also: % is scaled to controls: 0 for no effect and ±100 for the full control effect
RECQ1 inh conf: confirmation of human RECQ1 helicase inhibitors. AID 2708. RECQ1 helicase DNA unwinding, fluorescence. shares compounds with RECQ1 inh-1. 610 compounds, 28% hits. Potency, µM (top dose mostly 229 µM), without a hit: top-dose activity change, negative = inhibition, most hits filed as inhibitors; also: % is scaled to controls: 0 for no effect and ±100 for the full control effect; nearly all actives have a fitted effect of over 45% in size
ADP FP counter: ADP displacement flagged in RECQ1 inhibitor counter-screen. ADP fluorescence polarization displacement counterscreen. AID 2711. Potency, µM (highest dose often 228 µM), without a hit: at the top dose activity change, negative = inhibition, hits mostly inhibitors. 530 compounds, 27% hits. shares compounds with RECQ1 inh-1; also: % is scaled to controls: 0 for no effect and ±100 for the full control effect; nearly all actives have a fitted effect of over 45% in size
RECQ1 inh-2: confirmation of human RECQ1 helicase inhibitors. shares compounds with RECQ1 inh-1. recombinant RECQ1 DNA unwinding, red fluorescence. Potency, µM (top dose mostly 119 µM), for inactives: at the highest dose activity, negative = inhibition, most hits filed as inhibitors. 1,100 compounds, 15% hits. AID 504841; also: % is scaled to controls: 0 for no effect and ±100 for the full control effect; nearly all actives have a fitted effect of over 50% in size
L3MBTL1 inh-2: validation of human L3MBTL1 methyl-lysine binding inhibitors | 500 compounds, 91% hits | L3MBTL1 methyl-lysine binding inhibition, biochemical qHTS | AID 540279 | shares compounds with L3MBTL1 inh-1 | Potency, µM, hits mostly inhibitors; also: nearly all actives have a fitted effect of over 70% in size
L3MBTL1 ctr: interferes with AlphaScreen signal in L3MBTL1 counterscreen; shares compounds with L3MBTL1 inh-1; AlphaScreen counterscreen, signal inhibition; Potency, µM (doses to about 57.1 µM), inactives show at the top dose activity change, negative = inhibition, most hits filed as inhibitors; 500 tested, under 10 active; also: 0% is about no effect
* marks the source's active call; other numbers are inactive results; u = inconclusive; x = not tested or not shown; [ ] = remark or other dose. Only a selection was taken, and hits are over-represented in it overall. Unless noted, calls follow the shape of the dose curve; as a rule, active = well fitted curve in the direction sought with a large enough effect; inconclusive = small, poorly fitted or top-dose-only effect, or another doubt; inactive = no such curve, though single readings can be large; an effect the other way counts as inactive or inconclusive. Potency is read from the fitted curve at half-maximal effect.

SMILES	RECQ1 inh-1	APE1 inh-1	JMJD2E inh	L3MBTL1 inh-1	BLM inh	TDP1 block	APE1 dye cs	Endo IV inh	APE1 inh-2	APE1 FP inh	L3MBTL1 inh-2	L3MBTL1 ctr	others
O=C(O)c1cccc(-n2cccc2/C=C2/NC(=O)N(Cc3ccccc3F)C2=O)c1	u	12.6µM*	-29.1%	31.6µM*	-6.2%	2.82µM*	x	x	u	x	5.97*	9.2%
O=C(O)c1cccc(-c2ccc(/C=c3/sc4nc5ccccc5n4c3=O)o2)c1	u	10µM*	-20.4%	3.55µM*	28.3%	x	6.31µM*	8.1%	5.01µM*	7.94µM*	2.67*	49.9%
O=C1NC(=Nc2ccc(O)cc2)S/C1=C/c1ccco1	-5.4%	u	-5.2%	x	-7.8%	-3.7%	x	x	x	x	x	x
Cc1ccc(NC(=O)CN2C(=O)N/C(=C/c3cccn3-c3ccc(C(=O)O)cc3)C2=O)cc1	7.94µM*	1.12µM*	u	2.24µM*	u	0.891µM*	x	x	1.26µM*	x	0.474*	u	RECQ1 inh conf=20µM*
C=C(C)CCOC(=O)C(CC(=O)O)NCc1ccco1 (centres undefined)	-4.8%	u	-19.3%	28.2µM*	-3.8%	x	x	x	u	x	9.47*	14.5%
Cc1c(C(=O)O)cccc1-c1ccc(/C=C2\SC(=O)NC2=O)o1	x	-1.4%	x	-1.4%	4.3%	-2.4%	x	x	x	x	x	x
c1cc2c3c(cccc3c1)C(N1CCCCCC1)=N2	5.6%	-5.4%	u	-2.9%	54.0%	1.1%	x	x	x	x	x	x
Cc1cc(C)c(S(=O)(=O)NCCc2sc3nc(-c4ccc(F)cc4)nn3c2C)c(C)c1	x	x	x	x	-6.5%	0.0%	x	x	x	x	x	x
CCCCN(CCCC)Cc1ccc(C(=O)NNC(=O)Nc2ccccc2)o1	-0.6%	3.7%	-9.7%	x	-3.1%	-1.1%	x	x	x	x	x	x
Cc1cc(NC(=O)Cc2cccs2)no1	25.1µM*	28.2µM*	-4.5%	28.2µM*	u	x	u	u	7.94µM*	-84.7%	3.36*	-20.1%	RECQ1 inh-2=u
C=C(C)C(=O)Nc1cccc(C2=NOC3(C2)C[C@@H](C(N)=O)N(C(=O)c2ccc(OC)cc2)C3)c1 (some centres undefined)	7.94µM*	u	-5.5%	x	-6.9%	11.2µM*	x	x	u	x	x	x	RECQ1 inh conf=25.1µM*;ADP FP counter=35.5µM*
CCOC(=O)CCCCC(=O)c1[nH]c(=O)[nH]c1C[n+]1ccc(C)cc1	-0.8%	-11.9%	-4.7%	x	7.1%	-2.7%	x	x	x	x	x	x
COc1cc(/C=C/[N+](=O)[O-])ccc1OCc1cccc(C(=O)O)c1	20µM*	6.31µM*	u	28.2µM*	u	x	20.0%	4.5%	u	28.8%	u	1.7%	RECQ1 inh conf=18.0%[114 µM];ADP FP counter=u
O=C(O)c1ccc(-c2ccc(/C=C3\NC(=O)N(Cc4ccc(Cl)cc4)C3=O)o2)cc1Cl	u	u	u	5.62µM*	29.8%	u	x	x	15.8µM*	x	0.752*	2.7%
CC(=O)Oc1cc2cccc(OC(C)=O)c(=O)c2c(OC(C)=O)c1OC(C)=O	3.16µM*	0.447µM*	11.2µM*	0.355µM*	u	x	1.1%	47.5%	6.31µM*	-0.9%	1.5*	-11.4%
C=CCn1c(SCC(=O)c2ccc(O)c(O)c2)nnc1-c1cccnc1	8.91µM*	1.58µM*	3.55µM*	6.31µM*	u	-8.2%	-5.2%	136.0%	2.51µM*	-22.9%	2.99*	u	RECQ1 inh-2=3.55µM*
O=C(Nc1ccc2nc(-c3ccco3)c(-c3ccco3)nc2c1)NC1CC1	10µM*	7.08µM*	u	3.98µM*	6.31µM*	3.16µM*	u	0.4%	7.94µM*	u	2.38*	-17.7%
CCOc1ccc(S(=O)(=O)N2CCN(c3nc(-c4ccccc4)nc4ccccc34)CC2)cc1OCC	x	x	x	x	x	0.0%	x	x	x	x	x	x
COc1ccc(CN(Cc2ccccc2)C(=O)c2ccccc2)cc1COc1ccc(NC(C)=O)cc1	x	x	x	x	x	2.7%	x	x	x	x	x	x
Cn1cnnc1Sc1ccc(/C=C(\CC(=O)O)c2nc3ccccc3s2)cc1[N+](=O)[O-]	-4.6%	-1.6%	-1.7%	1.4%	-6.6%	-2.4%	x	x	x	x	x	x	RECQ1 inh conf=-9.8%;ADP FP counter=-11.0%
O=C(Nc1cccc(C(F)(F)F)c1)c1ccc2snnc2c1	x	x	x	x	-0.1%	0.0%	x	x	x	x	x	x
O=C1C2C3C=CC(CC3)C2C(=O)N1c1nccs1 (centres undefined)	22.4µM*	6.31µM*	0.9%	25.1µM*	-28.4%	10µM*	54.5%	26.4%	u	-45.0%	26.7*	6.3%

Bioassay records deposited in PubChem BioAssay by National Center for Advancing Translational Sciences (NCATS).
